The values below come from PubChem BioAssay AID504652 (National Center for Advancing Translational Sciences (NCATS), 2011).

Among all 360,000 compounds or so, about 11,000 (3.1%) were called active. The list comes from a sample in which actives are over-represented; it also holds similar structures and randomly drawn compounds. A number with no mark means an inactive call. Rule as the data show it: active = activity change below about -30%; inactive = the rest.
% is scaled to controls: 0 for no effect and ±100 for the full control effect.

D(1A) dopamine receptor (Homo sapiens), sequence (P21728 whole entry, looked up): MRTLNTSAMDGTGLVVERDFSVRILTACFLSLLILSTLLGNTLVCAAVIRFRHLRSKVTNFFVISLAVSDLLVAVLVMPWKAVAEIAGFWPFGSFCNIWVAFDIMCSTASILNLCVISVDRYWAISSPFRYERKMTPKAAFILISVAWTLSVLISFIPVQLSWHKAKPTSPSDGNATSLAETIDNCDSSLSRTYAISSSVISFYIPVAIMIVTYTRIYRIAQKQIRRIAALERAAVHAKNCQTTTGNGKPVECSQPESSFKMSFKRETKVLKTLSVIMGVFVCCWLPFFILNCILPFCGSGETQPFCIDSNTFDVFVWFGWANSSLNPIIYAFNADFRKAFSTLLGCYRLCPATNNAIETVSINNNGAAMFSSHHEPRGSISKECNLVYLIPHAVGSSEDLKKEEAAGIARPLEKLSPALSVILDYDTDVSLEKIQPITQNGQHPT

The experiment has as its target D(1A) dopamine receptor (Homo sapiens) (UniProt P21728). Nature of the experiment: Antagonist of Human D 1 Dopamine Receptor: qHTS. The note with it: HEK293 TREx D1 cells, calcium flux, dopamine EC80; at 10 µM; active compounds read low. A digest of the protocol:
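Calcium flux readout: force-coupled, inducible Hek293 Trex D1 line, cells induced overnight at 30 C with tetracycline, dye-loaded 30–90 min at RT. Antagonism scored against EC80 dopamine challenge given 180 s after compound.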
On the technique in general: Quantitative high-throughput screening tests each substance at several concentrations.
For `O=C(C1CCCN(S(=O)(=O)c2cccc3nonc23)C1)N1CCN(c2ccccc2F)CC1` (stereo not given), the activity change, negative = inhibition is 10.7%.
As for `CC1CCN(S(=O)(=O)c2ccc3c(ccn3CC(=O)O)c2)CC1`, the activity change, negative = inhibition is -15%.
On to `Cc1ccc(C(=O)N2CCN(S(=O)(=O)N3CCOCC3)CC2)cc1`, for which the activity change, negative = inhibition is -3.63%.
Turning to `Cn1cc(S(=O)(=O)N2CCCCCC2)cc1C(=O)N1CCN(c2ccc(F)cc2)CC1`, the activity change, negative = inhibition was 5.3%.
The result for `CCOC(=O)C1CCCN(C(=O)c2ccc3c(c2)sc2nc(-c4ccc(CC)cc4)cn23)C1` (stereo not given) reads -33% (active).
The result for `CCOc1ccc(CN(C)C(=O)c2ccc(=O)[nH]c2)cc1` reads 10.3%; that for `COC(=O)CC1=NN(c2nc(C)cc(C)n2)C(=O)C1`, 3.03%.
Regarding `Cc1ccc(C)c(N2CCN(C(=O)Cc3c(C(=O)O)c(C)cn3C)CC2)c1`, the activity change, negative = inhibition is 3.31%.
On to `COC(=O)c1cc(Oc2ccc(S(=O)(=O)N3CCOCC3)cc2[N+](=O)[O-])cc(C(=O)OC)c1`, for which the activity change, negative = inhibition is -38.9% (active).
The result for `N#Cc1c(NC(=O)C2CCCO2)sc2c1CCCCC2` (stereo not given) reads -19.1%; that for `N/C(=N\OC(=O)CCc1ccccc1)c1ccc(Cl)cc1`, -6.68%.
On to `CC1Cc2ccccc2N1C(=O)CSc1nnc(C2CC2)n1C` (stereo not given), for which the activity change, negative = inhibition is -45.3% (active).
The result for `O=C(NC1CCCCC1)c1ccc(CNc2c(N3CCOCC3)c(=O)c2=O)cc1` reads 11.4%; that for `O=C(CSc1nccn1Cc1ccc(F)cc1)NCc1ccccc1`, 9.06%; that for `Cc1ccc(C)n1-c1nnc(N2CCC(C(=O)NCc3ccc(F)cc3)CC2)s1`, 0.798%.
As to `CCc1nc2cccnc2n1-c1ccc(CC(=O)Nc2c(C)cccc2C)cc1`, the activity change, negative = inhibition was 0.844%.
With `CC(C)(C)c1cc(C(=O)NN)n(Cc2ccc(Cl)cc2Cl)n1`, the activity change, negative = inhibition was -27.8%.
The result for `CC(=O)c1ccc(NC(=O)CSc2c(C(C)C)cnc3c2c(=O)n(C)c(=O)n3C)cc1` reads 1.89%; that for `O=C(CC1NCCNC1=O)Nc1ccc(Oc2ccccc2)cc1` (stereo not given), 1.7%; that for `COc1ccc(-n2c(C)nc3c(cnn3-c3ccc(F)cc3)c2=O)cc1`, -26.8%.
Regarding `CCCCc1ccc(NC(=O)NCc2cccnc2)cc1`, the activity change, negative = inhibition was 19%.
The result for `COc1ccc(CNC(=O)COc2ccccc2C(=O)c2cnn(-c3ccccc3)c2)cc1OC` reads -32.7% (active); that for `COc1ccc2c(c1)CCc1c(C(=O)Nc3cc(C)ccc3O)noc1-2`, -13.5%; that for `COc1ccc(C(=O)Nc2nonc2-c2ccc(OC)c(OC)c2)cc1Cl`, 0.206%.
As to `CCN(CC)S(=O)(=O)c1ccc2c(c1)nc(CN(C)C(=O)Nc1ccc(Cl)cc1)n2C`, the activity change, negative = inhibition was -30.4% (active).
